# Publication PMC7862700, “An all-to-all approach to the identification of sequence-specific readers for epigenetic DNA modifications on cytosine”
# How the values were obtained:
# Experiment in all cases: DAPPL (digital affinity profiling via proximity ligation, sequencing); 10 mM Tris-HCl pH 7.5, 50 mM NaCl, 1 mM DTT, 4% glycerol, room temperature, 30 min; GST-TFs on glutathione beads, 16-mer random dsDNA library, 0.1% formaldehyde crosslink after washing; high values mean tight binding
# Details in all cases: protein: recombinant; tags: N-terminal GST; dsDNA, one strand shown
# FLI1 = biological target: T1, FLI1 (Homo sapiens, UniProt Q01543 1-452)
# T1 sequence: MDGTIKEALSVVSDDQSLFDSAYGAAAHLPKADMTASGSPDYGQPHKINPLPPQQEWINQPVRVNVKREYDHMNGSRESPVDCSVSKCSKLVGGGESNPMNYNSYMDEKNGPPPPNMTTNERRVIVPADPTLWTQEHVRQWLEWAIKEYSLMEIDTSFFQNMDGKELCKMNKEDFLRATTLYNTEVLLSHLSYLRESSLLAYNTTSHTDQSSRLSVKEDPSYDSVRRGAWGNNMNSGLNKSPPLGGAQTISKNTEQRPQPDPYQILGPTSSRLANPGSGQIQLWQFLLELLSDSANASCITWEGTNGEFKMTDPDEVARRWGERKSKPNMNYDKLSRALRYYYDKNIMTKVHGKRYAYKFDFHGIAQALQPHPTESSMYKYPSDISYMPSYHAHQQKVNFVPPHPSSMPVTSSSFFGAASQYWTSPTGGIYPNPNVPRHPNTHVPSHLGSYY
# Method in brief: (§1)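 Beads coated with glutathione captured GST-fused human transcription factors that had been expressed in yeast, and the factors were then given DNA barcodes and pooled with a tag-only sample. The pools were incubated with 200 nmole of a random double-stranded 16-mer DNA library in Tris/NaCl/DTT/glycerol buffer for 30 min at room temperature, washed, crosslinked with 0.1% formaldehyde and proximity-ligated with BsaI/T4 ligase at 37 °C for 1 h. PCR amplification and Illumina NextSeq500 sequencing came last. Binding signal is each hexamer's read frequency for a factor divided by its frequency for the tag-only sample.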
# ELK1 = biological target: T2, ELK1 (Homo sapiens, UniProt P19419 1-428)
# T2 sequence: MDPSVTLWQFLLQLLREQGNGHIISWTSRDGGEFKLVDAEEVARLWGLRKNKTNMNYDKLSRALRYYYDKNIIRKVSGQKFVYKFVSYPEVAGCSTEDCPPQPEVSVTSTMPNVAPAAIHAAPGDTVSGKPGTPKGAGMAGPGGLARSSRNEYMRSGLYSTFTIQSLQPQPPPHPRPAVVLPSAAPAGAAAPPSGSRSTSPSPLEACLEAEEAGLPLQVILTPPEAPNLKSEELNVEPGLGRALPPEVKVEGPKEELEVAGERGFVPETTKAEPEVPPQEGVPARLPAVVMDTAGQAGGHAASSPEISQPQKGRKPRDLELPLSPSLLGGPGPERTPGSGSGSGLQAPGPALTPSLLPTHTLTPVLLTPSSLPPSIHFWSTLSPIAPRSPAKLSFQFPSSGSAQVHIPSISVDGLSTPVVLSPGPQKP
# Method in brief: as §1
# GABPA = biological target: T3, GABPA (Homo sapiens, UniProt Q06546 1-454)
# T3 sequence: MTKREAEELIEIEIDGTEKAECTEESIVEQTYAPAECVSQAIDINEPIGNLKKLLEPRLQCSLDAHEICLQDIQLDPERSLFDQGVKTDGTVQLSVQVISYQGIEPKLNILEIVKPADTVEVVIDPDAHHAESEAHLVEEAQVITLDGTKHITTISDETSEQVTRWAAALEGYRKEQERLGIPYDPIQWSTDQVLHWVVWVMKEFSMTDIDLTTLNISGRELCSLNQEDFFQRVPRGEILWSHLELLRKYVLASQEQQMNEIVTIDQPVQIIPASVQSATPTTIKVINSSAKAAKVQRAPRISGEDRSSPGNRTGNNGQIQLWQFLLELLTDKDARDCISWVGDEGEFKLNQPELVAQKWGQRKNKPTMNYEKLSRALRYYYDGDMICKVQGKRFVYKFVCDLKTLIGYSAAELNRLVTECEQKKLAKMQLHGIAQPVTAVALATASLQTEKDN
# Method in brief: as §1
# ERG = biological target: T4, ERG (Homo sapiens, UniProt P11308 1-479)
# T4 sequence: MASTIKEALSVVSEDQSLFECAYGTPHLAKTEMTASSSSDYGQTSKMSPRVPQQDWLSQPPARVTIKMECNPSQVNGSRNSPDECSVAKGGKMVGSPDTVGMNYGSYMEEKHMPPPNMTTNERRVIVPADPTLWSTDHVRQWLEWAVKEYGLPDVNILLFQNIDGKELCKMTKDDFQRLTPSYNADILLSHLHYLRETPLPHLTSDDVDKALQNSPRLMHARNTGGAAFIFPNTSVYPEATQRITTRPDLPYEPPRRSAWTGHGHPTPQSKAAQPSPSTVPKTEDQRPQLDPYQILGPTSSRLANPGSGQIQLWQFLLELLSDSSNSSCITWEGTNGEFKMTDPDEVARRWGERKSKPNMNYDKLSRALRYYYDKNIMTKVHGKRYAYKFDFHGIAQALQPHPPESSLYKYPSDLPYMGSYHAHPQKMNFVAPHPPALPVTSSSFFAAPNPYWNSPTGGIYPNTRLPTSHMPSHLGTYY
# Method in brief: as §1
# ELF1 = ELF1 (Homo sapiens, UniProt P32519 1-619)
# Chain of ELF1 (P32519 whole entry): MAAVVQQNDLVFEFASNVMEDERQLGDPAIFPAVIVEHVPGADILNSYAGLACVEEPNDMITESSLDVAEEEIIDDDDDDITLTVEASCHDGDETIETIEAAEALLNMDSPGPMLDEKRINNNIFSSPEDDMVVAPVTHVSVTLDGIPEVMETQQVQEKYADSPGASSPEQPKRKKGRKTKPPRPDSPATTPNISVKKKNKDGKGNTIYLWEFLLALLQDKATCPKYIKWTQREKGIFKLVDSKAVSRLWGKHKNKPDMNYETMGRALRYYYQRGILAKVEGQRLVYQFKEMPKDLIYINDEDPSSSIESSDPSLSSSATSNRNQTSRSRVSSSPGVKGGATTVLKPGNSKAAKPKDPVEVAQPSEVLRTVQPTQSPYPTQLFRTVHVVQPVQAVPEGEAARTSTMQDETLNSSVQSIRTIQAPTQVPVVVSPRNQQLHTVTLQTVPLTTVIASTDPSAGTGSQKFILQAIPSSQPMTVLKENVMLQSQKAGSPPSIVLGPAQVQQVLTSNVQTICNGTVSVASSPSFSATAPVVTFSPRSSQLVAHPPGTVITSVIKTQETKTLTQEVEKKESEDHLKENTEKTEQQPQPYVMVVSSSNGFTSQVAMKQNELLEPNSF
# Method in brief: as §1
# EHF = biological target: T5, EHF (Homo sapiens, UniProt Q9NZC4 1-300)
# T5 sequence: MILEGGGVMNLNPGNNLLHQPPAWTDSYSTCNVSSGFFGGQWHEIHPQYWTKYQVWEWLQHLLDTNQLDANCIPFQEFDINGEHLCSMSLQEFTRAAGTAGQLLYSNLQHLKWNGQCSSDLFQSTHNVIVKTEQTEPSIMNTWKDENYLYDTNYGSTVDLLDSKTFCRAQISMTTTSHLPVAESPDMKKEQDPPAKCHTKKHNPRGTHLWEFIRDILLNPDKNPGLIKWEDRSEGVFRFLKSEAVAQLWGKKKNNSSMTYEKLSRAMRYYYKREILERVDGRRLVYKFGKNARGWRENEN
# Method in brief: as §1
# SPI1 = SPI1 (Homo sapiens, UniProt P17947 1-270)
# Method in brief: as §1
# SPIB = SPIB (Homo sapiens, UniProt Q01892 1-262)
# Chain of SPIB (Q01892 whole entry): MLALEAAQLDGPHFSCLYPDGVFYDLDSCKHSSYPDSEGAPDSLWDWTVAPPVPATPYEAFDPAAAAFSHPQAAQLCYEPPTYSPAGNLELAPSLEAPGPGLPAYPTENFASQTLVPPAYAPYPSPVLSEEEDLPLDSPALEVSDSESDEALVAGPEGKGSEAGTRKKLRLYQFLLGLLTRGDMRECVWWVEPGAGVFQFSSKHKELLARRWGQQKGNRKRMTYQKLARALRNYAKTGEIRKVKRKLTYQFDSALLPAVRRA
# Method in brief: as §1
# ELK3 = biological target: T6, ELK3 (Homo sapiens, UniProt P41970 1-407)
# T6 sequence: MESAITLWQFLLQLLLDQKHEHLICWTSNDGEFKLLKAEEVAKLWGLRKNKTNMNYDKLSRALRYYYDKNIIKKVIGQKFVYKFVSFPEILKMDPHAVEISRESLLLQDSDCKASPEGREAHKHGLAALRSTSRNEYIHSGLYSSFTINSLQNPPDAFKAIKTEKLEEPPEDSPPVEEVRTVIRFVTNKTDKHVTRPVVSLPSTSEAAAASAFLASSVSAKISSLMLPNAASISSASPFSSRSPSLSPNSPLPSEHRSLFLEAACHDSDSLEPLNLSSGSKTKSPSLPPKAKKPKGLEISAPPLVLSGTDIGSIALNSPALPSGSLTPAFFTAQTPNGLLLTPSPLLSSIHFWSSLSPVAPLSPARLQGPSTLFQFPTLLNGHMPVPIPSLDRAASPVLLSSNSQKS
# Method in brief: as §1
# FEV = biological target: T7, FEV (Homo sapiens, UniProt Q99581 1-238)
# T7 sequence: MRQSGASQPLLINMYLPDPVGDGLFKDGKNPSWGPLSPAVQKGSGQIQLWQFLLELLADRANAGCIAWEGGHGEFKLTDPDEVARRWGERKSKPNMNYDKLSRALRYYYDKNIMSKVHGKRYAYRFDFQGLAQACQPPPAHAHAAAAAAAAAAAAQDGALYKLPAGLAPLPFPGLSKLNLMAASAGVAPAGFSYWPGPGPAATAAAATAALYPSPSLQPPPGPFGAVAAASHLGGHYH
# Method in brief: as §1
# ETV5 = ETV5 (Homo sapiens, UniProt P41161 1-510)
# Chain of ETV5 (P41161 whole entry): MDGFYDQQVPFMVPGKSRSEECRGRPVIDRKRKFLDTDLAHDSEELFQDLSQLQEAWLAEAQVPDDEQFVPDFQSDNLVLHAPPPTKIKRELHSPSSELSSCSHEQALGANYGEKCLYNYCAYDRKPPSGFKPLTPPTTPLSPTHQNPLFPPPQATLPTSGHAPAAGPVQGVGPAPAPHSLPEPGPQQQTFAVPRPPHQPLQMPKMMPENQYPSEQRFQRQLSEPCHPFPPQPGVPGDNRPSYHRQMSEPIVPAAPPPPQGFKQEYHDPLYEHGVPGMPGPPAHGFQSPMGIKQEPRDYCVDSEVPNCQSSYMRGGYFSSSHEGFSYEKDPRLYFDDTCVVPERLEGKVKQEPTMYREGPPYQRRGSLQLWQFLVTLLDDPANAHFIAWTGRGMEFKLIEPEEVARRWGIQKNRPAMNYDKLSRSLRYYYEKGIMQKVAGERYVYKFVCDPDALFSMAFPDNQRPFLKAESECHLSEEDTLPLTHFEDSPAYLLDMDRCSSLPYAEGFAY
# Method in brief: as §1
# SPIC = biological target: T8, SPIC (Homo sapiens, UniProt Q8N5J4 1-248)
# T8 sequence: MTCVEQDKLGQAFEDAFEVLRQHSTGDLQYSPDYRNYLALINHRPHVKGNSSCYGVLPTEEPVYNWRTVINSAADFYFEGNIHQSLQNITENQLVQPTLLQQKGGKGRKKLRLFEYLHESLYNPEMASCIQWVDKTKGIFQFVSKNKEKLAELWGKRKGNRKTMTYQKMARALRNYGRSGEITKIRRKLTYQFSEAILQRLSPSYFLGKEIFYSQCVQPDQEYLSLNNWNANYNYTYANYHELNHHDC
# Method in brief: as §1
# ELF4 = ELF4 (Homo sapiens, UniProt Q99607 1-663)
# Chain of ELF4 (Q99607 whole entry): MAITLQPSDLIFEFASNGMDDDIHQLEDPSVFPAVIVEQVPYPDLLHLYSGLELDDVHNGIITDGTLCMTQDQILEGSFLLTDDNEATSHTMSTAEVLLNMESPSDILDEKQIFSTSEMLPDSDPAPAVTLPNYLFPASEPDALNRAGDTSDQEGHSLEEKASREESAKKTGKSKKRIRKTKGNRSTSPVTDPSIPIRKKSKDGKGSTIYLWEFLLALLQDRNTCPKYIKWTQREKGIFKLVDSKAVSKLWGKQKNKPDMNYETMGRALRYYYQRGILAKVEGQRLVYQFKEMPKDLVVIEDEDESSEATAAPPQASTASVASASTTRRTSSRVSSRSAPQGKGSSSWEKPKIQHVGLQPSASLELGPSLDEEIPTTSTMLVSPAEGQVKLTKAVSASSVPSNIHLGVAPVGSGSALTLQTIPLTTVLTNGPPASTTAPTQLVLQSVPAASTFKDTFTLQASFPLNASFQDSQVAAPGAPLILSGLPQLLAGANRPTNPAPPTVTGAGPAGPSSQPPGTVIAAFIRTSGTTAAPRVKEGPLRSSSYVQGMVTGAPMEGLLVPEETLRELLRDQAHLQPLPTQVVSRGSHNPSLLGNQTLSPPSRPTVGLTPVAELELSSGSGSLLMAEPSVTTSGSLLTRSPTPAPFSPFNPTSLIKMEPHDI
# Method in brief: as §1
# ELK4 = biological target: T9, ELK4 (Homo sapiens, UniProt P28324-2 1-405)
# T9 sequence: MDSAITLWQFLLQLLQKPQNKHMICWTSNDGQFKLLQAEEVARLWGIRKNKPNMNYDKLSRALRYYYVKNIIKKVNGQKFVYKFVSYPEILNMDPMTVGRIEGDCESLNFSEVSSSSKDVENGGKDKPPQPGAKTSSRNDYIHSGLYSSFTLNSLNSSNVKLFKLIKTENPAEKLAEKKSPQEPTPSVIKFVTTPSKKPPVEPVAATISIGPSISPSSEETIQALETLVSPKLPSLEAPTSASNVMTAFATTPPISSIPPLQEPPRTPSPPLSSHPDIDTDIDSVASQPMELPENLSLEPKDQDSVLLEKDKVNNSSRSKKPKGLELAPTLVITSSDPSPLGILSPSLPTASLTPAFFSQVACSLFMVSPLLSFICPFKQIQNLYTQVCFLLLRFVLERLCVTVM
# Method in brief: as §1
# ETV2 = biological target: T10, ETV2 (Homo sapiens, UniProt O00321 1-342)
# T10 sequence: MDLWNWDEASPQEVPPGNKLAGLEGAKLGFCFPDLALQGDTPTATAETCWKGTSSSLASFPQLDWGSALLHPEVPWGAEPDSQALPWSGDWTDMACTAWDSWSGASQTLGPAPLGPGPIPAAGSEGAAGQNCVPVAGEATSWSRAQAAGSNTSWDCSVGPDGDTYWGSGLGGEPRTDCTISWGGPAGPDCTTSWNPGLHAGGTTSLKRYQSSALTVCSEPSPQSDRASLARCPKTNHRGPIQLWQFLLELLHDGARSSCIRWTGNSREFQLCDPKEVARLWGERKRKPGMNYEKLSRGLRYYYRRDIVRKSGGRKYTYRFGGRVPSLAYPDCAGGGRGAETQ
# Method in brief: as §1
# ELF3 = biological target: T11, ELF3 (Homo sapiens, UniProt P78545 1-371)
# T11 sequence: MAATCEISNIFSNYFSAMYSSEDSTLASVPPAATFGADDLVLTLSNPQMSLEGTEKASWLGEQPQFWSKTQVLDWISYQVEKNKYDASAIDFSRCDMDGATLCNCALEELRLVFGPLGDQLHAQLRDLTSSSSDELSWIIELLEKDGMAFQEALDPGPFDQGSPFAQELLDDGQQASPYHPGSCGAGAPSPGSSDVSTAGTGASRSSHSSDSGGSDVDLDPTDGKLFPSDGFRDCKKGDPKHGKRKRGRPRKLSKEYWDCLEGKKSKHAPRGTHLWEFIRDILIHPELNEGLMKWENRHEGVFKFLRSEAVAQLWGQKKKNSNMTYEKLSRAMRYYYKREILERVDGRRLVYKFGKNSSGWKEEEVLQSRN
# Method in brief: as §1
# ETV1 = ETV1 (Homo sapiens, UniProt P50549 1-477)
# Chain of ETV1 (P50549 whole entry): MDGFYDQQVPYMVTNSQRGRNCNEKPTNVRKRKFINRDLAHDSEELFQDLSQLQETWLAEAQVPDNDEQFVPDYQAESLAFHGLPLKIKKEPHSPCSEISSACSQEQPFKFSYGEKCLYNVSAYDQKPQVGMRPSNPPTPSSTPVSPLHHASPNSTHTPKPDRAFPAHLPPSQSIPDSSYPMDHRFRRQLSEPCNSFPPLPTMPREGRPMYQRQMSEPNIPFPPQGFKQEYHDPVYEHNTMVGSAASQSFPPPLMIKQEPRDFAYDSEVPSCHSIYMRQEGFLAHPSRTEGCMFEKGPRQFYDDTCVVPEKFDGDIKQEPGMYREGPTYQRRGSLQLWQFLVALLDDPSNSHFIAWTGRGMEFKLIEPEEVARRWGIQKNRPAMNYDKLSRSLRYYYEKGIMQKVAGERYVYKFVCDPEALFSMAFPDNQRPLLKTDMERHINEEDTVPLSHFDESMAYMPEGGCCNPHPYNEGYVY
# Method in brief: as §1
sequence,measurement,setting,value
AACCAC,binding signal,FLI1,"1.18 fold enrichment (6-mer frequency, TF over GST control)"
same,binding signal,ELK1,"1.19 fold enrichment (6-mer frequency, TF over GST control)"
same,binding signal,GABPA,"1.17 fold enrichment (6-mer frequency, TF over GST control)"
same,binding signal,ERG,"1.15 fold enrichment (6-mer frequency, TF over GST control)"
same,binding signal,ELF1,"1.25 fold enrichment (6-mer frequency, TF over GST control)"
same,binding signal,EHF,"1.16 fold enrichment (6-mer frequency, TF over GST control)"
same,binding signal,SPI1,"1.12 fold enrichment (6-mer frequency, TF over GST control)"
same,binding signal,SPIB,"1.19 fold enrichment (6-mer frequency, TF over GST control)"
same,binding signal,ELK3,"1.29 fold enrichment (6-mer frequency, TF over GST control)"
same,binding signal,FEV,"1.2 fold enrichment (6-mer frequency, TF over GST control)"
same,binding signal,ETV5,"1.17 fold enrichment (6-mer frequency, TF over GST control)"
same,binding signal,SPIC,"1.25 fold enrichment (6-mer frequency, TF over GST control)"
same,binding signal,ELF4,"1.26 fold enrichment (6-mer frequency, TF over GST control)"
same,binding signal,ELK4,"1.26 fold enrichment (6-mer frequency, TF over GST control)"
same,binding signal,ETV2,"1.05 fold enrichment (6-mer frequency, TF over GST control)"
same,binding signal,ELF3,"1.21 fold enrichment (6-mer frequency, TF over GST control)"
same,binding signal,ETV1,"1.17 fold enrichment (6-mer frequency, TF over GST control)"
CAAATG,binding signal,FLI1,"1.11 fold enrichment (6-mer frequency, TF over GST control)"
same,binding signal,ELK1,"1.16 fold enrichment (6-mer frequency, TF over GST control)"
same,binding signal,GABPA,"1.08 fold enrichment (6-mer frequency, TF over GST control)"
same,binding signal,ERG,"1.16 fold enrichment (6-mer frequency, TF over GST control)"
same,binding signal,ELF1,"1.22 fold enrichment (6-mer frequency, TF over GST control)"
same,binding signal,EHF,"1.1 fold enrichment (6-mer frequency, TF over GST control)"
same,binding signal,SPI1,"1.25 fold enrichment (6-mer frequency, TF over GST control)"
same,binding signal,SPIB,"1.13 fold enrichment (6-mer frequency, TF over GST control)"
same,binding signal,ELK3,"1.09 fold enrichment (6-mer frequency, TF over GST control)"
same,binding signal,FEV,"1.11 fold enrichment (6-mer frequency, TF over GST control)"
same,binding signal,ETV5,"1.09 fold enrichment (6-mer frequency, TF over GST control)"
same,binding signal,SPIC,"1.01 fold enrichment (6-mer frequency, TF over GST control)"
same,binding signal,ELF4,"1.15 fold enrichment (6-mer frequency, TF over GST control)"
same,binding signal,ELK4,"1.11 fold enrichment (6-mer frequency, TF over GST control)"
same,binding signal,ETV2,"1.19 fold enrichment (6-mer frequency, TF over GST control)"
same,binding signal,ELF3,"1.15 fold enrichment (6-mer frequency, TF over GST control)"
same,binding signal,ETV1,"1.19 fold enrichment (6-mer frequency, TF over GST control)"
